Experimental data: PubChem BioAssay (EPA / NIEHS)
Values joined by “and” are separate entries in the source; they are usually repeats but may differ in a detail not shown here. Equal values may be shown once. Inconclusive results are not listed. Some structures have more than one record in an assay (separate samples or runs), and their calls can disagree. Active and inactive are the calls of the source. The calls were made as follows, unless noted: active = hit-call score of the fitted dose curve at least 0.9, where 1 is the maximum; inactive = score below 0.9.

What was measured:
[1] = read-out: Interleukin-8 (IL8), CXCL8 (gene 3576); assay: BSK_3C_IL8: BioMAP Diversity Plus: 3C Assay for Interleukin-8 (IL8) Biomarker Activity (AID 2283020); conditions: primary human endothelial cells (HUVEC); actives raise or lower the signal
Outline: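 Primary human umbilical vein endothelial cells (3C system) were exposed to test chemical for 24 h, then IL-8 was quantified by ELISA. Responses were fitted bidirectionally against DMSO vehicle as baseline.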

[2] = read-out: Monokine induced gamma interferon (MIG), CXCL9 (gene 4283); assay: BSK_3C_MIG: BioMAP Diversity Plus: 3C Assay for Monokine induced gamma interferon (MIG) Biomarker Activity (AID 2283021); conditions: primary human endothelial cells (HUVEC); actives raise or lower the signal;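 as to AC50: MIG protein level measured by immunoassay in the treated endothelial cultures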
Outline: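 Primary human umbilical vein endothelial cells in the 3C system were exposed to chemical for 24 h, after which MIG was quantified by ELISA. Activity was fitted bidirectionally against DMSO as negative control and baseline.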

[3] = molecular target: human Vitamin D Receptor (VDR), VDR (gene 7421) (UniProt P11473); assay: ATG_VDR_TRANS: Attagene TRANS-FACTORIAL HepG2 Assay for human Vitamin D Receptor (VDR) (AID 2283022; active = hit-call score of the fitted dose curve at least 0.9, where 1 is the maximum)
human Vitamin D Receptor (VDR), VDR (gene 7421), sequence (P11473 whole entry, looked up, the tested form may be a part): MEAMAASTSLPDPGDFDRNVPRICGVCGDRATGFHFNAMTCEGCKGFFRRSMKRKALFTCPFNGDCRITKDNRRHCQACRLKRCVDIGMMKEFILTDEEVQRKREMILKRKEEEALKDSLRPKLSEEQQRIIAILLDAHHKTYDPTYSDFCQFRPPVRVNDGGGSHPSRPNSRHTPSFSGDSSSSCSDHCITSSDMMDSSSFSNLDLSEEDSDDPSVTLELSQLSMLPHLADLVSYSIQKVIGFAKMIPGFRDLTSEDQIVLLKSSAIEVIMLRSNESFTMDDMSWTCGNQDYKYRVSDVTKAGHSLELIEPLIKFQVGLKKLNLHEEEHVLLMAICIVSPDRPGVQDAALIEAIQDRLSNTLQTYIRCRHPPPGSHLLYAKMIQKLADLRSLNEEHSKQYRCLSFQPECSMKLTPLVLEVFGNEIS
Outline: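 Fluorescence of labelled reporter cDNA fragments, resolved by capillary electrophoresis, gives mRNA induction after 24 h treatment of HepG2 cells carrying transfected Gal4-fusion reporter units. Activity is fitted in the positive direction with DMSO as baseline.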

[4] = BSK_3C_SRB: Viability Assessment in the BioMAP Diversity Plus: 3C Assay (AID 2283023); conditions: primary human endothelial cells (HUVEC);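 also: cells read 24 h after compound dosing; fitted both ways against DMSO so a hit may be signal rise or drop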
Outline: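 Cells were dosed with chemical, cultured 24 h, fixed with 10% TCA, stained with 0.1% SRB and read at 560 nm. Human umbilical vein endothelium was used; DMSO served as negative control and baseline.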

[5] = read-out: Matrix Metallopeptidase 1 (MMP1), MMP1 (gene 4312); assay: BSK_BE3C_MMP1: BioMAP Diversity Plus: BE3C Assay for Matrix Metallopeptidase 1 (MMP1) Biomarker Activity (AID 2283024); conditions: primary human bronchial epithelial cells; actives raise or lower the signal
Outline: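 Primary human bronchial epithelial cells were dosed with test chemicals, and MMP1 levels were measured by ELISA 24 h later. Data were fitted bidirectionally against DMSO as the negative control and activity baseline.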

[6] = BSK_3C_Vis: BioMAP Diversity Plus: 3C Assay for Morphology Visualization (AID 2283025); conditions: primary human endothelial cells (HUVEC);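 also: fitted both ways so gain or loss versus DMSO counts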
Outline: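 Human umbilical vein endothelial cells in the 3C system were imaged by light microscopy 24 h after chemical dosing to record cell morphology. Activity was fitted bidirectionally against DMSO as negative control and baseline; the endpoint serves as a background control.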

[7] = read-out: Pselectin, SELP (gene 6403); assay: BSK_4H_Pselectin: BioMAP Diversity Plus: 4H Assay for Pselectin Biomarker Activity (AID 2283026); conditions: primary human endothelial cells (HUVEC); actives raise or lower the signal
Outline: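 Primary human umbilical vein endothelial cells were exposed to test chemical for 24 h, then cell-surface P-selectin was quantified by ELISA. Activity was fitted bidirectionally against DMSO as negative control and baseline.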

[8] = BSK_BE3C_SRB: Viability Assessment in the BioMAP Diversity Plus: BE3C Assay (AID 2283028); conditions: primary human bronchial epithelial cells;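 as to AC50: fitted both ways so AC50 may mark signal gain or loss versus DMSO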
Outline: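 Overt cytotoxicity was assessed as total protein in confluent human primary bronchial epithelial cultures 24 h after chemical addition, using 0.1% sulforhodamine B staining read at 560 nm.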

[9] = read-out: Thrombomodulin, THBD (gene 7056); assay: BSK_3C_Thrombomodulin: BioMAP Diversity Plus: 3C Assay for Thrombomodulin Biomarker Activity (AID 2283029); conditions: primary human endothelial cells (HUVEC); actives raise or lower the signal
Outline: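 Primary human umbilical vein endothelial cells (3C system) were exposed to chemical for 24 h, then thrombomodulin levels were measured by ELISA. Activity was fitted bidirectionally against the DMSO negative control as baseline.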

[10] = BSK_4H_SRB: Viability Assessment in the BioMAP Diversity Plus: 4H Assay (AID 2283027); conditions: primary human endothelial cells (HUVEC);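 also: cells exposed to compound for 24 h before staining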;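 as to AC50: curves fitted both ways versus DMSO so AC50 may be loss or gain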
Outline: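 Human umbilical vein endothelial cells were dosed with chemical and, after 24 h, fixed with 10% TCA, stained with 0.1% sulforhodamine B, and read at 560 nm to give total protein as a cytotoxicity measure. Bidirectional fitting relative to DMSO control.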

Measured: AC50

CCCCCCCCC(CO)CCCCCC (configuration not stated)
not listed: [10]
inactive: all other assays above

CC=C(C)C(C)=O
active: [5] 419 nM
not listed: [3]
inactive: all other assays above

C=CC(=O)OCCCCCCCC(C)C
active: [9] 6.25 µM
inactive: all other assays above

CC/C=C\C/C=C\C/C=C\CCCCCCCC(=O)OC
active: [1] 37.2 µM | [2] 37.2 µM | [4] 29.8 µM | [5] 33600 nM | [6] 37.5 µM | [7] 19.9 µM | [10] 20 µM | [8] 28.5 µM | [9] 5.05 µM
inactive: [3]

Nc1cccc(N)n1
inactive: all assays above

c1ccc2sc(SSN3CCOCC3)nc2c1
active: [4] 6.19 µM | [6] 8.8 µM | [7] 4.4 µM
not listed: [9] | [10]
inactive: all other assays above

Cc1ccc([N+](=O)[O-])cc1N
not listed: [10]
inactive: all other assays above

CC(C)CCCCCOC(=O)CS
not listed: [3]
inactive: all other assays above

Clc1cc(Cl)c(Cl)c(Cl)c1Cl
active: [7] 34.7 µM
not listed: [3]
inactive: all other assays above

C[N+](C)(C)CCCNS(=O)(=O)C(F)(F)C(F)(F)C(F)(F)C(F)(F)C(F)(F)C(F)(F)C(F)(F)C(F)(F)F
active: [1] 44.3 µM | [4] 30.7 µM and 20.8 µM | [5] 19600 nM | [7] 30 µM and 16.8 µM
inactive: [1] | [2] | [3] | [5] | [8] | [9]

CCOC(=O)C1=NOC(c2ccccc2)(c2ccccc2)C1
active: [1] 3.97 µM
not listed: [3] | [10]
inactive: all other assays above

COc1ccc(C(=O)/C(Br)=C\C(=O)O)cc1
inactive: [3] | [4] | [5] | [8]
active: [1] 20 µM and 25.9 µM | [2] 35.3 µM and 34.3 µM | [6] 37.4 µM and 37.5 µM | [7] 6.04 µM and 16.3 µM | [9] 34.9 µM and 35.4 µM

CCOC(=O)/C=C\C(=O)OCC
not listed: [3]
inactive: all other assays above

O=C(Cl)c1c(Cl)c(Cl)c(C(=O)Cl)c(Cl)c1Cl
not listed: [3]
inactive: all other assays above

CCCCC1C(=O)N(c2ccccc2)N(c2ccccc2)C1=O
active: [6] 37.5 µM
not listed: [10]
inactive: all other assays above

COC(OC)(C(=O)c1ccccc1)c1ccccc1
active: [1] 0.016 µM
inactive: all other assays above

CC(CCC(=O)O)(c1ccc(O)cc1)c1ccc(O)cc1
not listed: [6]
inactive: all other assays above

Cc1c(O)cccc1O
not listed: [3]
inactive: all other assays above

CCc1cccc(C)c1N(C(=O)CS(=O)(=O)O)C(C)COC (configuration not stated)
not listed: [10]
inactive: all other assays above

O=C(O)C(F)(F)C(F)(F)C(F)(F)C(F)(F)C(=O)O
not listed: [6] | [10]
inactive: all other assays above

CC(Cl)COP(=O)(OCC(C)Cl)OCC(C)Cl (configuration not stated)
not listed: [10]
inactive: all other assays above

Oc1ccc(/C=C/c2cc(O)cc(O)c2)cc1
active: [6] 20 µM | [10] 20 µM
not listed: [3]
inactive: all other assays above

Fc1ccc(Br)cc1
not listed: [3] | [10]
inactive: all other assays above

CC1(C)CC(O)CC(C)(C)N1[O]
not listed: [3]
inactive: all other assays above

C=CC(=O)NC(C)(C)C
not listed: [10]
inactive: all other assays above

O=C(Oc1ccccc1)c1ccccc1C(=O)Oc1ccccc1
active: [4] 20 µM
not listed: [3]
inactive: all other assays above

CCNc1nc(NC(C)(C)C)nc(OC)n1
not listed: [10]
inactive: all other assays above

c1ccc2c(c1)[nH]c1ccccc12
inactive: [1] | [2] | [4] | [5] | [6] | [7] | [8] | [9]
active: [5] 126 nM | [9] 6.87 µM

NC(=O)Nc1ccccc1
inactive: [3]

CC(C)C(=O)OCCc1ccccc1
not listed: [3] | [6] | [10]
inactive: all other assays above

CC/C=C\CCOC(=O)c1ccccc1O
inactive: [2] | [5] | [8] | [9]
active: [1] 34.7 µM | [4] 29.9 µM | [6] 37.1 µM | [7] 12.4 µM

[Cl][Sc]([Cl])[Cl]
inactive: [3]

Nc1nc(N)nc(-c2ccccc2)n1
not listed: [3] | [6] | [10]
inactive: all other assays above

CC(C)(C)NC(=O)[C@H]1CC[C@H]2[C@@H]3CC[C@H]4NC(=O)C=C[C@]4(C)[C@H]3CC[C@]12C
inactive: [3]

CC=C(C)C=CC=C(C)C
active: [9] 3.97 µM
not listed: [3] | [10]
inactive: all other assays above

CCC1(C)C(=O)N(Cl)C(=O)N1Cl (configuration not stated)
not listed: [3] | [10]
inactive: all other assays above

C=C(C)C(=O)OCCCCCCCCCCCC
not listed: [3] | [10]
inactive: all other assays above

O=S(=O)(O)c1ccc(Nc2nc(Nc3ccc(C=Cc4ccc(Nc5nc(Nc6ccc(S(=O)(=O)O)cc6)nc(N(CCO)CCO)n5)cc4S(=O)(=O)O)c(S(=O)(=O)O)c3)nc(N(CCO)CCO)n2)cc1
inactive: [3]

Nc1ccc(C(=O)O)cc1
not listed: [3] | [10]
inactive: all other assays above

Oc1c(Cl)cc(Cl)c(Cl)c1Cl
active: [1] 20 µM | [4] 20 µM | [5] 4310 nM | [6] 16.6 µM | [7] 31.5 µM
inactive: [2] | [8] | [9]

CCCCOCC(C)O (configuration not stated)
inactive: [3]

CCCCCCCCCCCC(C)=O
active: [1] 28.6 µM | [2] 35 µM | [4] 29.9 µM | [5] 16 nM | [6] 37.8 µM | [7] 28.1 µM
inactive: [8] | [9]

CC1=CC=C(C(C)C)CC1
not listed: [3] | [10]
inactive: all other assays above

O=C1CCCCCCCCCCC1
not listed: [3] | [10]
inactive: all other assays above

C=CC(=O)OCCCCCCCCCC
inactive: [3]

C=CCCCCCCCCC=O
not listed: [3] | [10]
inactive: all other assays above

CCCc1ccc(O)c(OC)c1
inactive: [3]

CCCCCCC=O
not listed: [3] | [10]
inactive: all other assays above

CC(C)c1cccc(C(C)C)c1N
active: [6] 37.5 µM
not listed: [3] | [10]
inactive: all other assays above

Nc1ccc(O)c([N+](=O)[O-])c1
inactive: [3]

c1ccc(Nc2cccc3ccccc23)cc1
active: [1] 27.6 µM and 24.6 µM | [2] 36.5 µM and 31.8 µM | [4] 31.8 µM and 34 µM | [5] 8.87 µM and 4.89 µM | [7] 35.2 µM and 33 µM | [8] 27.4 µM and 28.4 µM
inactive: [9]

CCN1CN(CC)CN(CC)C1
active: [5] 112 nM
not listed: [3] | [10]
inactive: all other assays above

CC(C)COC(=O)CC(C(=O)OCC(C)C)S(=O)(=O)O (configuration not stated)
inactive: [3]

Cc1c[nH]c(=O)[nH]c1=O
inactive: [3]

CCCC(C)C(=O)OCC (configuration not stated)
not listed: [3] | [6] | [10]
inactive: all other assays above

COc1ccc(C(=O)c2ccccc2)c(O)c1
active: [4] 4.55 µM
not listed: [3] | [10]
inactive: all other assays above

C=CC(=O)OCC(C)OCC(C)OCC(C)OC(=O)C=C (configuration not stated)
inactive: [5] | [8] | [9]
active: [1] 20 µM | [2] 35.5 µM | [4] 20 µM | [6] 16 µM | [7] 13.2 µM
